Screens as filed in PubChem.
The full list was thinned out, with hits kept by preference.
TDP-43 tox inh: rescues yeast from TDP-43 toxicity; yeast TDP-43 toxicity rescue, BacTiter-Glo growth, 24 h; Potency, µM (doses to about 46.1 µM), hits mostly activators; actives 0.45% (n = 45,000); AID 1347073; active = well fitted activation curve with a large enough effect; note: 0% is about no effect; nearly all actives have a fitted effect of over 55% in size
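TDP-43-expressing yeast, pregrown in raffinose, seeded at OD600 0.02 in galactose medium with compound for 24 hr at 30 deg C. Growth read by BacTiter-Glo luminescence, so rescue of toxicity appears as activation.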
An asterisk follows results filed as active; i = inactive. Potency is the fitted concentration of half-maximal effect.

SMILES | TDP-43 tox inh
N/C(Cc1ccc([N+](=O)[O-])cc1)=N\OC(=O)c1ccc2ccccc2c1 | 8.9µM*
O=C(NN1CCOCC1)c1ccccc1NS(=O)(=O)c1ccc(F)cc1F | i
Cc1nonc1NC(=O)CSc1nc2ccc(Cl)cc2[nH]1 | i
O=C(Nc1ccccc1C(=O)N/N=C/c1ccccc1)c1ccco1 | i
Cn1c(=O)n(C)c2cc([N+](=O)[O-])c(N3CCN(C(=O)c4cccc(Cl)c4)CC3)cc21 | i
COc1ccc(CC(=O)N2CCC(c3ccccc3)C2)cc1 (stereo not drawn) | i
CC(C)(C)c1ccc(OCC(=O)NNC(=S)NC(=O)c2ccccc2[N+](=O)[O-])c(Br)c1 | 11µM*
COc1cc(C(=S)N2CCC(Cc3ccccc3)CC2)ccc1OCC(N)=O | i
CC1=NOC(=O)/C1=C/c1ccc(O)c(Cl)c1 | i
COc1ccc(Cl)cc1NC(=S)Nc1ccc(Cl)cn1 | i
O=C(O)c1ccccc1NCc1ccsc1 | i
COCCNC(=S)N/N=C(\C)c1ccc(OC)cc1 | i
Cc1ccc(NC(=O)CN2C(=O)NC3(CCCc4ccccc43)C2=O)c(C)c1 (stereo not drawn) | i
O=C(CS(=O)CC(=O)N(c1ccccc1)C(C(=O)NC1CCCCC1)c1ccco1)Nc1ccc(F)cc1 (stereo not drawn) | i
COc1cc(C(=O)NNC(=O)c2ccc3c(c2)OCCO3)cc(OC)c1OC | i
O=C(/C=C/c1cccc([N+](=O)[O-])c1)NCCSCc1cccc(Cl)c1 | 13µM*
OCCN1CNC(=S)NC1 | i
NC(=O)c1ccccc1N/C=C/C(=O)c1ccc(Cl)cc1Cl | i
Cc1ccc(C(=O)c2cc([N+](=O)[O-])ccc2N2CCOCC2)cc1C | 22µM*
CC(C)c1cccc(-c2csc(C(C)(O)c3ccccc3)n2)c1 (stereo not drawn) | i
CN1CCN(C(=O)CCN2C(=O)/C(=C/c3ccccc3Cl)SC2=S)CC1 | i
CC(=O)Nc1ccc(S(=O)(=O)N2CCN(Cc3cccs3)CC2)cc1 | i
COc1cccc(-c2nc3ccccc3s2)c1O | i
COc1ccc(C(C)(O)c2nc(-c3ccc4c(c3)OCO4)cs2)cc1 (stereo not drawn) | 13µM*
CCOC(=O)C1CCN(C(=O)/C=C/c2cccs2)CC1 | i
SMILES | TDP-43 tox inh
O=c1[nH]cnc2scc(-c3ccc(Br)cc3)c12 | i
CN1C(=S)SC(/[N+]([O-])=C/c2ccc(Cl)cc2)C1(C)C (stereo not drawn) | i
O=C(Cn1cnnn1)NCCc1ccc(Cl)cc1Cl | i
CC1(C(=O)Nc2ccc3c(c2)OCO3)CCN1Cc1ccccc1OC(F)F (stereo not drawn) | i
CCCC(=O)N1CCC1(C)C(=O)Nc1cc(-c2ccccc2)nn1C (stereo not drawn) | i
Cc1ccc(/C=N/NC(=O)COc2ccc(Cl)c(C)c2)o1 | i
CCn1c(SCC(=O)Nc2sc3c(c2C(N)=O)CCC(C)C3)nnc1-c1ccco1 (stereo not drawn) | i
COc1ccc2cc(-c3[nH]ncc3CN3C[C@@H]4CCC[C@H]3C4)ccc2c1 | i
CNc1cncc(-c2ccc(OC)c(OC)c2)n1 | 11µM*
CCN(CC)c1nc(Oc2ccc(C(=O)NN)cc2)nc(Oc2ccc(C(=O)NN)cc2)n1 | i
COC(=O)N/N=C/c1ccccc1OCCOc1ccc(OC)cc1 | i
CCCCOC(=O)/C=C/c1ccc(OC(=O)OC)c(OC(=O)OC)c1 | i
CCOC(=O)C1(C)CCCN(C(=O)c2cc(C#N)cs2)C1 (stereo not drawn) | i
COc1ccc(N(C(=O)c2ccc(Cl)cc2)C2=CC3CCC(C2)N3C)cc1 (stereo not drawn) | i
COc1cc(/C=N/NC(=O)CN2CCCCC2)ccc1OCc1ccccc1 | i
COc1ccc(NC(=O)c2cc(S(=O)(=O)NCC3COc4ccccc4O3)ccc2F)cc1 (stereo not drawn) | 25µM*
Cc1ccc(Nc2c3c(nc4nncn24)CCC3)cc1 | 13µM*
COc1ccc(-c2csc3ncnc(N4CCN(CCO)CC4)c23)cc1 | i
O=Cc1cn(CC(=O)N2CCCCC2)c2ccccc12 | i
C=CCSc1nc(C)cc2c1C(=O)OC2 | 10µM*
O=C1C2CC=CCC2C(=O)N1c1ccc(NCCc2ccccc2F)c([N+](=O)[O-])c1 (stereo not drawn) | i
O=C(Cc1cccc(F)c1)Nc1ccc2c(c1)CCC2 | i
COc1cc(OC)cc(C(=O)N[C@H](C(=O)Nc2nc(-c3ccc(F)c(F)c3)cs2)C(C)C)c1 | i
Cc1ccc2nsnc2c1S(=O)(=O)Nc1cccc2nsnc12 | i
O=C(NC(=S)Nc1ccccc1)c1ccc(-c2ccccc2)cc1 | i
SMILES | TDP-43 tox inh
CCC(C)C(=O)Nc1nc2ccc(OC)cc2s1 (stereo not drawn) | 11µM*
COc1ccccc1CC(=O)Nc1nc(-c2ccc(F)c(F)c2)cs1 | 13µM*
Cc1cccn2c(=O)c(C=O)c(N3CC(C)OC(C)C3)nc12 (stereo not drawn) | i
COc1cccc(CNC(=O)Cn2nc([N+](=O)[O-])c(Br)c2C)c1 | i
COc1ccc(Cl)cc1C(=O)OCC(=O)N1CCCC(C)C1 (stereo not drawn) | i
CC(C)C(=O)Nc1nc2ccc(S(C)(=O)=O)cc2s1 | i
CCN(CC)c1cc(C)c2cc(NC(=O)c3ccccc3OC)ccc2n1 | i
Cc1cccc(C)c1N1CCN(C(=O)N2CCCCC2)CC1 | i
CCOC(=O)C1CCN(C(=O)c2ccc3c(SCC(=O)O)c4c(nc3c2)CCCC4)CC1 | i
CC(O)(c1ccccc1)c1nc(-c2cccc(C(=O)O)c2)cs1 (stereo not drawn) | i
COCCNC(=S)N/N=C(\C)c1cccc(C(F)(F)F)c1 | i
O=C(Nc1ccc(N2CCCC2)cc1)c1cccc(-c2cc3ccccc3oc2=O)c1 | 22µM*
O=C(Nc1ccc(Br)cn1)c1cccc(-c2cc3ccccc3oc2=O)c1 | i
O=C(CN1C(=O)NC2(CCCCCCC2)C1=O)NCc1cccs1 | i
Cc1cccc(C)c1NC(=O)/C(C#N)=C/c1ccsc1 | 20µM*
Cc1ccccc1-c1cc2nc(NCCCN(C)C)n(C)c(=O)c2s1 | i
Nc1nc(NCC(=O)O)nc(NCc2ccccc2)c1[N+](=O)[O-] | i
COc1ccc(S(=O)(=O)Nc2cc(C(=O)NCCCN3CCOCC3)ccc2N2CCOCC2)cc1 | i
CC(=O)OCC1OC(OC(C)=O)C(NC(=O)Cc2ccccc2)C(OC(C)=O)C1OC(C)=O (stereo not drawn) | i
Cc1cc(C)c2oc(C(=O)NCCc3ccc(S(N)(=O)=O)cc3)cc(=O)c2c1 | i
C#CCOc1c(Br)cc(/C=C2/C(=O)ON=C2C)cc1OC | i
COc1cccc(C(C)(O)c2nc(-c3ccc(OC)nc3)cs2)c1 (stereo not drawn) | 18µM*
CC(=O)Nc1sc(NC(=O)c2ccco2)nc1-c1cccs1 | i
Cc1cc(C)nc(N2CCC(C(=O)NC3CC3)CC2)n1 | i
